Screens from PubChem BioAssay.
Most compounds without a hit are left out; they make up all but 3.8% or so of the library.
Pemphigus Ab inh – inhibitors of pemphigus antibody binding to human desmoglein-3 | 310,000 tested, 0.48% active | P32926 | DSG3-coupled beads, scFv-anti-DSG3-GFP binding, flow cytometry; hits give low values | binding (percent of control), % at 10 µM;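 active means binding more than 3 SD below its plate's average and above zero; inconclusive means below that plate limit but binding exactly zero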;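 further: hits lower antibody fragment binding to DSG3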
PAFAH1B2 inh – inhibitors of human PAFAH1B2. P68402. recombinant PAFAH1B2, FP-rhodamine activity probe, fluorescence polarization. inhibition, % at 3.39 µM. 340,000 tested, 1.2% active. AID 492953;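 active means inhibition above the mean of all tested compounds plus 3 SD, cut at about 24% in these data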;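 further: 0% = enzyme with DMSO and 100% = wells lacking PAFAH1B2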
Target sequence (P68402 whole entry, looked up): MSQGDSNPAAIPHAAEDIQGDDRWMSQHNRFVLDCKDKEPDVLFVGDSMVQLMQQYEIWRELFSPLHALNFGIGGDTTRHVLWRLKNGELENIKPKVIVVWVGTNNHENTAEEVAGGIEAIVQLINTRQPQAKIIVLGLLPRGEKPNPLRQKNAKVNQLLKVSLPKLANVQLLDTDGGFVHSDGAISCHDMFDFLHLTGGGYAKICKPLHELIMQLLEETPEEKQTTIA
PAFAH2 FP inh – PAFAH2 (human) inhibition; inhibition, % at 3.39 µM; recombinant PAFAH2, FP-rhodamine activity probe, fluorescence polarization; 340,000 tested, 0.99% active;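 active means inhibition above the mean over all tested compounds plus 3 SD, cut at about 30% in these data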;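 further: inhibitors block probe labeling of enzyme so polarization drops; 0% = enzyme with DMSO and 100% = wells lacking PAFAH2 protein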
PAFAH1B3 FP inh – inhibitors of human PAFAH1B3; Q15102; recombinant PAFAH1B3, FP-rhodamine probe, fluorescence polarization; inhibition, % at 3.39 µM; 340,000 tested, 0.28% active;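 active means inhibition above the screen-wide average of all tested compounds plus 3 SD, cut at about 25% in these data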;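 further: 0% = enzyme with DMSO only and 100% = wells lacking PAFAH1B3 protein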
PfM18AAP inh – PfM18AAP enzyme inhibition. AID 1822. inhibition, % at 7.35 µM. recombinant PfM18AAP, H-Glu-NHMec fluorogenic cleavage. 290,000 tested, 1.2% active;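 active means inhibition above the campaign mean inhibition over all tested compounds plus 3 SD, cut at about 28% in these data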;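 further: 0% = plate median of test compound wells and 100% = 2 mM ZnCl2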
pPAFAH FP inh – pPAFAH (human) enzyme inhibition | recombinant pPAFAH, FP-rhodamine probe fluorescence polarization | AID 463082 | inhibition, % at 3.39 µM | 330,000 tested, 1.5% active | Q13093;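 active means inhibition above the mean inhibition across the screen plus 3 SD, cut at about 25% in these data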;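 further: inhibitors block binding of the rhodamine activity-based probe so polarization drops; 0% = enzyme with DMSO and 100% = wells lacking pPAFAH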
Target sequence (Q13093 whole entry, looked up): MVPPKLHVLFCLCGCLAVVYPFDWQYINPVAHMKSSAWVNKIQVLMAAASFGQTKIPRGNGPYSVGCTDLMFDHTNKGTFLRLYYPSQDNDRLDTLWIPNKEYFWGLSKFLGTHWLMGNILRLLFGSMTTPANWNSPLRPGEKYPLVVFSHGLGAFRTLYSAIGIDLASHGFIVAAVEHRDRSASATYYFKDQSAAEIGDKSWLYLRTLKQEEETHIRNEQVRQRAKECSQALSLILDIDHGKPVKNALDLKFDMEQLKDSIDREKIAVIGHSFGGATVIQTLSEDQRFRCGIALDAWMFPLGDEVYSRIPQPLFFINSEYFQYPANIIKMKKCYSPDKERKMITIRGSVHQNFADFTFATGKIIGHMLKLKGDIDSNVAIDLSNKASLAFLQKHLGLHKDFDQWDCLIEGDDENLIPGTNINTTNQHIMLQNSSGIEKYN
pPAFAH confirm – confirmation of human plasma PAF acetylhydrolase (pPAFAH) inhibitors. shares compounds with pPAFAH FP inh. recombinant pPAFAH, FP-Rh probe fluorescence polarization. inhibition, % at 3.39 µM. 2,300 tested, 72% active;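 active means mean inhibition of the triplicate above the hit cutoff set for the earlier primary screen, cut at about 25% in these data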;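 further: 0% = enzyme with DMSO and 100% = wells lacking pPAFAH enzyme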
Active calls of the source: *; ! = a repeat was not active.

For CCCCCn1c(SCC(=O)c2ccccc2)nc2cc(C(=O)NCC3CCCO3)ccc2c1=O (configuration not stated) the results were Pemphigus Ab inh 103, PAFAH1B2 inh 1, PAFAH2 FP inh -2 and PAFAH1B3 FP inh -2.
O=C(NCc1ccc(OC(F)(F)F)cc1)C1CC(c2c(Cl)cccc2Cl)=NO1 (configuration not stated) was read as Pemphigus Ab inh 93, PAFAH1B2 inh 10, PAFAH2 FP inh -8, PAFAH1B3 FP inh 2, PfM18AAP inh -3, pPAFAH FP inh 38* and pPAFAH confirm 22.
For O=C(NC(Cc1c[nH]c2ccccc12)C(=O)O)c1cccc(S(=O)(=O)N2CCCCC2)c1 (configuration not stated) the results were Pemphigus Ab inh 98.
`CCn1c(SCC(=O)Nc2ccc3c(c2)c2ccccc2n3CC)nnc1-c1ccco1` gave Pemphigus Ab inh 91, PAFAH1B2 inh 4, PAFAH2 FP inh 22, PAFAH1B3 FP inh 2, PfM18AAP inh 5, pPAFAH FP inh 56* and pPAFAH confirm 42*.
Screening C=CCOc1c(Br)cc(C2C3=C(CCCC3=O)N(C)C3=C2C(=O)CCC3)cc1OCC returned Pemphigus Ab inh 96, PAFAH1B2 inh 4, PAFAH2 FP inh 9, PAFAH1B3 FP inh -2, PfM18AAP inh 13, pPAFAH FP inh 39* and pPAFAH confirm 5.
For CCCNc1c(F)c(F)c2c(C)c3ccccc3nc2c1F the results were Pemphigus Ab inh 115, PAFAH1B2 inh 6, PAFAH2 FP inh 20, PAFAH1B3 FP inh 12, PfM18AAP inh 7, pPAFAH FP inh 35* and pPAFAH confirm 20.
Screening Cc1cc(C)n2c(SC/C(O)=C(\C#N)c3nc4ccccc4[nH]3)nnc2n1 returned Pemphigus Ab inh 119, PAFAH1B2 inh 5, PAFAH2 FP inh 9, PAFAH1B3 FP inh 4, PfM18AAP inh -9, pPAFAH FP inh 35* and pPAFAH confirm 24.
`CCOC(=O)Cc1csc(NC(=O)Nc2ccc(OC(F)(F)F)cc2)n1` gave Pemphigus Ab inh 112, PAFAH1B2 inh 4, PAFAH2 FP inh -5, PAFAH1B3 FP inh -5, PfM18AAP inh -3 and pPAFAH FP inh 6.
`COc1cc(C(Nc2ccc(S(=O)(=O)NCC3CCCO3)cc2)C(=O)NC(C)(C)C)cc(OC)c1OC` (configuration not stated) gave Pemphigus Ab inh 89, PAFAH1B2 inh 3, PAFAH2 FP inh 1, PAFAH1B3 FP inh 2, PfM18AAP inh -1 and pPAFAH FP inh -2.
Screening C=Cc1c(C)c2cc3[nH]c(cc4nc(cc5nc(cc1[nH]2)C(C)=C5CCC(=O)O)C(CCC(=O)O)=C4C)c(C)c3C=C returned Pemphigus Ab inh 25*!, PAFAH1B2 inh 0, PAFAH2 FP inh 60*!, PAFAH1B3 FP inh 40*!, pPAFAH FP inh 97* and pPAFAH confirm 51*.
`CCN1/C(=C\C=C(C(C)=O)C(C)=O)Sc2ccccc21` gave Pemphigus Ab inh 101, PAFAH1B2 inh -2, PAFAH2 FP inh 1, PAFAH1B3 FP inh -5, PfM18AAP inh 3 and pPAFAH FP inh 2.
`O=C(NCc1ccncc1)C12CC3CC(CC(C3)C1)C2` gave Pemphigus Ab inh 98, PAFAH1B2 inh 9, PAFAH2 FP inh 5, PAFAH1B3 FP inh 0, PfM18AAP inh -12 and pPAFAH FP inh 1.
CC12C(=O)N(c3ccc(C(=O)N4CCOCC4)cc3)C(=O)C1C1c3ccccc3C2c2ccccc21 (configuration not stated) was read as PfM18AAP inh 5 and pPAFAH FP inh 6.
Screening COc1cc2nc(CN3CCOCC3)n(CC(=O)N3CCCCCC3)c(=O)c2cc1OC returned Pemphigus Ab inh 90, PAFAH1B2 inh 2, PAFAH2 FP inh 2, PAFAH1B3 FP inh 3, PfM18AAP inh 5, pPAFAH FP inh 56* and pPAFAH confirm 5.
Screening CCn1c2ccccc2c2cc(NC(=O)c3ccc(Br)o3)ccc21 returned PAFAH1B2 inh 0, PAFAH2 FP inh 7, PAFAH1B3 FP inh 3, PfM18AAP inh -2, pPAFAH FP inh 42* and pPAFAH confirm 17.
Screening CN(CCN1CCOCC1)C(=O)C1CCC(=O)N(Cc2ccc(Cl)cc2)C1 (configuration not stated) returned Pemphigus Ab inh 99.
CC(=O)Nc1cccc(NC(=O)CCN2C(=O)c3ccccc3S2(=O)=O)c1 was read as Pemphigus Ab inh 102, PAFAH1B2 inh -1, PAFAH2 FP inh 4, PAFAH1B3 FP inh 3, pPAFAH FP inh 53* and pPAFAH confirm 3.
Cc1ccc(C)c(NS(=O)(=O)c2ccc(OCC(=O)NCc3ccco3)cc2)c1 was read as Pemphigus Ab inh 113, PAFAH1B2 inh 7, PAFAH2 FP inh 4, PAFAH1B3 FP inh -4, PfM18AAP inh 3, pPAFAH FP inh 39* and pPAFAH confirm 22.
For c1ccc(Nc2nc3ccccc3[nH]2)nc1 the results were Pemphigus Ab inh 78, PAFAH1B2 inh 3, PAFAH2 FP inh 4, PAFAH1B3 FP inh 6, PfM18AAP inh -1, pPAFAH FP inh 36* and pPAFAH confirm -2.
Cc1ccccc1/C=N/Nc1nc2ccccc2[nH]1 was read as Pemphigus Ab inh 107, PAFAH1B2 inh 5, PAFAH2 FP inh 1, PAFAH1B3 FP inh 1, PfM18AAP inh 19 and pPAFAH FP inh 7.
`Cc1c(C(=O)N/N=C/c2cccnc2)sc(N)c1C#N` gave Pemphigus Ab inh 111, PAFAH1B2 inh -2, PAFAH2 FP inh -2, PAFAH1B3 FP inh 8 and PfM18AAP inh 5.
`Cc1c(O)ccc(/C=N/Nc2nc(-c3cccnc3)nc3ccccc23)c1O` gave Pemphigus Ab inh 94, PAFAH1B2 inh 11, PAFAH2 FP inh -16, PAFAH1B3 FP inh 30*, PfM18AAP inh 29*, pPAFAH FP inh 42* and pPAFAH confirm 46*.
COC(=O)CSc1cc(C(=O)c2nccn2C)c2ccccc2n1 was read as Pemphigus Ab inh 99, PAFAH1B2 inh -1, PAFAH2 FP inh 0, PAFAH1B3 FP inh 5, PfM18AAP inh -1, pPAFAH FP inh 43* and pPAFAH confirm 22.
O=C(NC(=S)Nc1ccccc1F)c1ccc(Br)o1 was read as Pemphigus Ab inh 104, PAFAH1B2 inh 3, PAFAH2 FP inh 4, PAFAH1B3 FP inh 4, PfM18AAP inh 10 and pPAFAH FP inh 5.
